Compound activity as filed in PubChem BioAssay.
Only some compounds are listed: those with a hit (about 4.2% of all), similar ones and a draw of the others.
AHR act: activates the human aryl hydrocarbon receptor; 320,000 tested, 2.5% active; AHR-responsive luciferase reporter cells, luminescence; AID 2796; P35869; activation, % at 5 µM; in the data active means activation above about 47%;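 further: 0% = vehicle wells and 100% = reference agonist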
Target sequence (P35869 whole entry, looked up): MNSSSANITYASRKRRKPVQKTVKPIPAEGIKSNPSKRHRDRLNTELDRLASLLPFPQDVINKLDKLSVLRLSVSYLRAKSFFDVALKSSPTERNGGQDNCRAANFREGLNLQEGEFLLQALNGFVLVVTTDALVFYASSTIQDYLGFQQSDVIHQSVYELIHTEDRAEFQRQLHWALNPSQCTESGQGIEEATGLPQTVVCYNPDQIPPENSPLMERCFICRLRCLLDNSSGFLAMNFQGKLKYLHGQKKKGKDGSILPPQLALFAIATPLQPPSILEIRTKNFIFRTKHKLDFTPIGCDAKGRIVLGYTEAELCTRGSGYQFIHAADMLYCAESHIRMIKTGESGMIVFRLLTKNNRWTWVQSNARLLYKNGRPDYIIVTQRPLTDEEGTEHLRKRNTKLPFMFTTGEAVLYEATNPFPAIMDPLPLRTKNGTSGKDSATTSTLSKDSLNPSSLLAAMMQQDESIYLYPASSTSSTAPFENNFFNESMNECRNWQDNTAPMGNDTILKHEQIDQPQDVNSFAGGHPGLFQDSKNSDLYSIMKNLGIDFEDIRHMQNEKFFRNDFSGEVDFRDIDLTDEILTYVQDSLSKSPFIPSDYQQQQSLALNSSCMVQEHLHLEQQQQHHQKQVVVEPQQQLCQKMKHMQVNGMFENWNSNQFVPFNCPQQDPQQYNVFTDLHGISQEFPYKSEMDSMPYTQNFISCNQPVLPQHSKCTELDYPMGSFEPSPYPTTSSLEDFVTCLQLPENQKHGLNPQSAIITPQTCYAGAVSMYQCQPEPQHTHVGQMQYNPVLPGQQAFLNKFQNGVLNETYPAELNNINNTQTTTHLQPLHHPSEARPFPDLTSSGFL
MITF TRPM1 HTS: MITF TRPM1 promoter activation in melanoma cells | SK-MEL-5 TRPM1-promoter luciferase, 24 h; % of positive control, neutral wells = 0 | activation, % at 12.5 µM | 300,000 tested, 0.75% active | AID 588334;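 active means mean activation of at least 80% with every replicate also reaching 80%; inconclusive means mean reaches 80% but some replicate falls short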;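 further: 0% = neutral control wells and 100% = parthenolide positive control wells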
esBAF inh: SWI/SNF esBAF complex inhibition | mouse ES cells, Bmi1-luciferase knock-in reporter, 24 h; 100% = twice the neutral-well signal | 350,000 tested, 2% active | reporter increase, % at 12.5 µM; in the data active means activation above about 40%; inconclusive means no clear call, values can overlap the other calls;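 further: 0% = median of the plate's neutral control wells and 100% = double that signal; a rise in the Bmi1 reporter signal indicates esBAF inhibition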
GAA850 FXN act: increases GAA850 frataxin promoter reporter activity | HEK293 lucGAA850 FXN promoter luciferase reporter, 24 h; percent of 10 µM SAHA response | activation, % at 6 µM | 360,000 tested, 0.56% active | AID 540364;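 active means activation above the average of all compounds screened plus 3 SD, cutoff fixed separately per campaign, cut at about 7.5% in these data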;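 further: 0% = DMSO wells and 100% = 10 µM SAHA wells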
Wnt bcat act: activators of Wnt/beta-catenin signaling. AID 743398. Wnt/beta-catenin reporter cell assay, activator, plate reader. 300,000 tested, 1.2% active. activation, % at 9.35 µM; in the data active means activation above about 30%, passing the limit was not always enough; inconclusive means no clear call, values can overlap the other calls;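 further: 0% = neutral control wells and 100% = positive control wells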
An asterisk follows results filed as active; ? = inconclusive; · = no result given.

SMILES	AHR act	MITF TRPM1 HTS	esBAF inh	GAA850 FXN act	Wnt bcat act
COc1ccc(-c2noc(-c3cc4ccccc4oc3=O)n2)cc1	-2	·	·	·	·
COc1ccc(Cl)cc1Nc1nc(-c2sc(NC(=O)CC(C)C)nc2C)cs1	38	6	3	0	-3
CCN1CCc2nc(NC(=O)Cc3ccc4c(c3)OCCO4)sc2C1	4	·	-9	3	·
Cc1oc(C(C)(C)C)cc1C(=O)Nc1ccc2c(c1)OCCO2	7	40	44*	4	·
Cc1nc2c3cnn(-c4ccccc4)c3ncn2n1	69*	13	14	0	·
O=[N+]([O-])c1ccc(/C=N/n2c(-c3cccnc3)n[nH]c2=S)cc1	4	3	-12	0	·
O=C(NC(=Nc1nc2ccccc2o1)NC(=O)c1ccccc1)c1ccccc1	30	65	·	1	22
COc1ccc(C#Cc2ccc3c(c2)[C@H]2[C@H](CCN2S(=O)(=O)C2=NC(C)C=N2)[C@@H](CO)N3C)cc1 (stereo not given in full)	·	·	3	·	·
CCc1nnc2c3cnn(-c4ccccc4)c3ncn12	22	99*	64*	3	?
O=C(Nc1ccc(SC(F)F)cc1)c1ccc2nccnc2c1	1	46	122*	0	·
COCC(=O)Nc1ccc2c(c1)C(=O)N(C)[C@H]1CC[C@@H](CC(=O)NCc3ccccc3Cl)O[C@H]1CO2	·	·	3	·	·
CCc1c(C)nc(Nc2nc(C)c3ccc(OC)cc3n2)[nH]c1=O	-1	53	23	4	6
Cc1ccc(C(=O)C=CNNC(=O)c2ccccc2)cc1	6	26	17	4	12
Cc1cc(N2CCCCC2)nc(SCC(=O)c2ccccc2)n1	10	·	53*	6	?
CN(C)c1nc(-c2ccc([N+](=O)[O-])cc2)cs1	-8	?	67*	2	·
Oc1[nH]c2ccccc2c1C=Nc1ccc2c(c1)OCO2	58*	?	57*	5	39*
COc1cc(OC)cc(-c2nc3cc(C)ccc3o2)c1	58*	52	45*	8	57*
C[C@@H]1CCCCO[C@@H](CN(C)C(=O)Nc2ccc(F)cc2)[C@@H](C)CN([C@H](C)CO)C(=O)c2cc(NC(=O)c3ccncc3)ccc2O1	·	·	-4	·	·
CS(=O)(=O)c1cccc(C(=O)Nc2ccc3c(c2)OCCCO3)c1	23	81*	58*	1	14
Cc1cccc(/C=N/c2sc3c(c2C#N)CCN(Cc2ccccc2)C3)c1O	10	0	·	1	-12
COc1ccc(CN(C)C[C@H]2OCCCC[C@H](C)Oc3ccc(NC(=O)c4ccccc4)cc3C(=O)N([C@H](C)CO)C[C@@H]2C)cc1	·	·	0	·	·
C[C@@H]1CN([C@H](C)CO)C(=O)Cc2cc(NC(=O)CCN3CCOCC3)ccc2O[C@H]1CN(C)Cc1ccc(Oc2ccccc2)cc1	·	·	0	·	·
COc1ccc(C(O)c2nc(-c3ccccc3)cs2)cc1 (stereo not given)	·	·	9	0	-1
Cc1cccc(S(=O)(=O)N2C[C@@H](O)COC[C@H]3O[C@@H](CC(=O)NCc4ccncn4)CC[C@@H]32)c1	·	·	3	·	·
C[C@@H]1CCCCO[C@H](CN(C)Cc2ccc(C(=O)O)cc2)[C@H](C)CN([C@H](C)CO)C(=O)c2cc(NS(=O)(=O)c3ccc(F)cc3)ccc2O1	·	·	-1	·	·
SMILES	AHR act	MITF TRPM1 HTS	esBAF inh	GAA850 FXN act	Wnt bcat act
Cc1cc(COc2ccccc2)oc1C(=O)O	2	·	51*	3	1
CCOc1ccc2oc(C(=O)NC(C)(C)CC)c(C)c2c1	20	60	39	4	0
CC(C)CC#Cc1ccc2c(c1)O[C@H](CN(C)C(=O)Cc1ccccn1)[C@H](C)CN([C@H](C)CO)S2(=O)=O	·	·	4	·	·
C[C@@H](CO)NC(=O)c1ccc2c3n(nc2c1)-c1ccc(Cl)cc1CO3	-7	102*	81*	4	47*
COc1cc(C)ccc1OCc1cc(C(=O)NCc2ccncc2)no1	15	75	52*	3	?
COc1ccc(CNC(=O)C[C@H]2C[C@@H]3c4cc(NC(=O)NC5CCCC5)ccc4O[C@@H]3[C@@H](CO)O2)cc1	·	·	5	·	·
Cc1cc(NC(=O)c2ccc(F)cc2)n(CCOC(=O)c2ccc(F)cc2)n1	50*	-5	·	0	-3
O=C([C@@H]1[C@@H](CO)[C@@H]2Cn3c(ccc(C4=CCCCC4)c3=O)[C@@H]2N1Cc1nccs1)N1CCOCC1	·	·	1	·	·
CCCC(=O)N=C1SC2CS(=O)(=O)CC2N1c1ccc(-c2nc3ccc(C)cc3s2)cc1 (stereo not given)	13	57	·	7	34*
Cc1cc(C)nc(SCC(=O)NNC(=O)c2cccs2)n1	1	3	·	3	-1
COc1ccc(-c2nn(-c3ccccc3)cc2/C=N/O)cc1OC	38	9	·	1	6
COc1ccc(OC)c(Cc2nnc(CCC(=O)N3CCC(N4CCCCC4)CC3)o2)c1	-2	6	·	0	-1
Cc1cnc(C(=O)Nc2ccc(OC(F)(F)F)cc2)cn1	-5	·	44*	1	8
CN(C)CCCNC(=O)[C@@H]1[C@@H](CO)[C@@H]2Cn3c(ccc(C4=CCCC4)c3=O)[C@H]1N2Cc1cocn1	·	·	2	·	·
Cc1cc(NO)nc(-c2ccc(Br)cc2)n1	31	64	51*	1	·
C[C@@H]1CN([C@@H](C)CO)S(=O)(=O)c2ccc(Br)cc2O[C@@H]1CN(C)C	·	·	-4	·	·
Cc1cc(=O)[nH]c(SCC(=O)c2ccccc2)c1C#N	30	5	-6	2	·
Cn1ccnc1SCC(=O)Nc1cccc2ccccc12	10	17	27	-1	5
CCOC(=O)c1cc2c(=O)c3cc(C)ccc3oc2nc1C	0	28	·	5	·
O=C(C[C@H]1CC[C@@H]2[C@H](COC[C@H](O)CN2C(=O)c2ccccc2F)O1)N1CCCCC1	·	·	-5	·	·
C[C@H]1CN([C@@H](C)CO)C(=O)c2cccc(NC(=O)C3CC3)c2O[C@@H]1CN(C)Cc1ccc(Oc2ccccc2)cc1	·	·	-4	·	·
C=CCc1c(C)nc2cc(-c3ccc(C)cc3)[nH]n2c1=O	50*	·	-26	6	?
CCn1cc(Br)c(C(=O)NN)n1	50*	-12	2	3	·
COCCNC(=O)CCC(=O)NNc1nc2ccccc2c2nc(-c3ccccc3)nn12	60*	-9	·	1	1
CN(C)c1ccc(NC(=S)NC(=O)/C=C/c2ccc(Cl)cc2)cc1	7	57	46*	5	27
SMILES	AHR act	MITF TRPM1 HTS	esBAF inh	GAA850 FXN act	Wnt bcat act
Nc1n[nH]c(N)c1N=Nc1cccc(C(F)(F)F)c1	5	33	51*	2	2
COc1ccc(-c2cn3c(C)c(C(=O)Nc4cccc(C)n4)sc3n2)cc1	35	13	55*	-2	-1
CCOC(=O)C1(NC(=O)C2(NC(=O)CN3C(=O)c4ccccc4C3=O)CCCC2)CCCC1	·	-2	-3	2	47*
C[C@H](CO)N1C[C@H](C)[C@H](CN(C)C(=O)C2CCOCC2)Oc2cc(C3=CCCCC3)ccc2S1(=O)=O	·	·	-1	·	·
COC(=O)c1ccc(N2CCN(c3ccccc3)CC2)nc1	2	100*	50*	6	25
COC1CCN(C(=O)C2CCC(=O)N(C3CCCCCC3)C2)CC1 (stereo not given)	0	68	56*	2	23
C=CCN(CC=C)c1nc2ccccc2nc1C(C#N)C(=O)OCCOC (stereo not given)	18	·	-1	1	-1
COc1ccc(CNC(=O)c2cnn3c(C(F)F)cc(C)nc23)cc1OC	52*	-3	1	2	-2
